Measured values reported in PubChem BioAssay (NCATS).
“And” between values parts separate entries of the source, which are not always exact repeats. Equal entries are not always repeated. Inconclusive results are not listed. A number with no mark means an inactive call. The source made the active and inactive calls. The call rests on the fitted dose curve; in most records, active means well fitted inhibition curve with a large enough effect; inconclusive means small, poorly fitted or top-dose-only effect; inactive means flat fitted curve, though single readings scatter.

system: CRL-7250; test: Cytotoxic Profiling of Annotated Libraries Using Quantitative High-Throughput Screening (AID 1296008); settings: Five cell lines viability, CellTiter-Glo ATP luminescence, 48-72 h; max response: hits give low values; further: nearly all actives have a fitted effect of over 60% in size
Procedure, shortened: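 Compounds were pin-transferred onto cells and incubated 48 or 72 hr at 37 degree Celsius, 95% humidity. CellTiter-Glo was added, plates sat 10 min at room temperature, then ATP-coupled luminescence was imaged as the viability read-out.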
On the % scale 0 is the no-effect control and ±100 the full control effect; potency means the concentration at half of the fitted maximal effect.

SMILES | Potency | max response | outcome
O=C(c1ccc(Nc2nccc(-c3cc4ccccc4s3)n2)cc1)N1CCC(N2CCCC2)CC1 | 14.8 µM (active) |  | 
COc1cc(Nc2ncc(F)c(Nc3ccc4c(n3)N(COP(=O)(O)O)C(=O)C(C)(C)O4)n2)cc(OC)c1OC | 1.48 µM (active) and 3.66 µM (active) |  | 
O=C(NCCS(=O)(=O)c1ccc(C(F)(F)F)cn1)c1ccc(Cl)cc1 |  | 2.65% | 
COc1cc(C)c(Sc2cnc(NC(=O)c3ccc(CNC(C)C(C)C)cc3)s2)cc1C(=O)N1CCN(C(C)=O)CC1 (stereo not drawn) | 23.5 µM (active) |  | 
O=C(C=Cc1cccc(S(=O)(=O)Nc2ccccc2)c1)NO | 21.5 µM (active) |  | 
CCn1cc(-c2ccnc3[nH]c(-c4cccc(CN(C)C)c4)cc23)c(-c2ccc(NC(=O)N(C)C)cc2)n1 | 14.8 µM (active) |  | 
O=c1c2ccccc2nc2n1CCc1c-2[nH]c2ccccc12 |  | 3.31% | 
Cc1nc2cnc3ccc(C#Cc4cccnc4)cc3c2n1-c1ccc(C(C)(C)C#N)cc1 | 0.0469 µM (active) |  | 
NC(=O)c1c(OCc2c(F)cc(Br)cc2F)nsc1NC(=O)NCCCCN1CCCC1 | 4.69 µM (active) and 8.2 µM (active) |  | 
c1ccc2c(CCNc3ccc(Nc4ccncc4)cc3)c[nH]c2c1 | 10.5 µM (active) |  | 
CCn1nnc2c(N3CCOCC3)nc(-c3ccc(NC(=O)Nc4ccc(C(=O)N5CCN(C)CC5)cc4)cc3)nc21 | 0.0651 µM (active) |  | 
Cc1ccc(CN2CCNCC2)cc1NC(=O)CNc1ccc(F)c(F)c1 |  |  | inactive
COc1cc(C(C)C)c2c(c1)S(=O)(=O)N(COc1cc(=O)n3cccc(OCCN4CCCCC4)c3n1)C2=O |  | -9.13% | 
COC(=O)[C@]12CCC(C)(C)C[C@@H]1[C@@H]1C(=O)C=C3[C@@]4(C)C=C(C#N)C(=O)C(C)(C)[C@@H]4CC[C@@]3(C)[C@]1(C)CC2 | 4.69 µM (active) |  | 
COC(=O)Nc1ccc(-c2nc(N3CCOCC3)c3cnn(C4CCN(Cc5cccnc5)CC4)c3n2)cc1 | 118 nM (active) and 1.3 µM (active) |  | 
CNC(=O)c1nn(C)c2c1C(C)(C)Cc1cnc(Nc3ccc(N4CCN(C)CC4)cc3)nc1-2 | 46.9 nM (active) and 580 nM (active) |  | 
Cc1cccc(C=NNc2cc(N3CCOCC3)nc(OCCc3ccccn3)n2)c1 |  | -4.72% | 

SMILES | Potency | max response | outcome
Cn1c2cc(S(C)=O)sc2c2cnn(Cc3cccc(N)c3)c(=O)c21 (stereo not drawn) |  | 0.238% | 
CCc1c2c(nc3ccc(O)cc13)-c1cc3c(c(=O)n1C2)COC(=O)[C@]3(O)CC | 651 nM (active) and 2.64 µM (active) |  | 
Nc1cccc(-c2cc3c(Oc4cccc(O)c4)ncnc3[nH]2)c1 | 14.8 µM (active) |  | 
COc1ccc(CC2c3cc(OC)c(OC)cc3CC[N+]2(C)CCC(=O)OCCCCCOC(=O)CC[N+]2(C)CCc3cc(OC)c(OC)cc3C2Cc2ccc(OC)c(OC)c2)cc1OC (stereo not drawn) |  | -0.557% | 
COc1cc2c(cc1-c1c(C)noc1C)ncc1[nH]c(=O)n([C@H](C)c3ccccn3)c12 | 3.26 µM (active) |  | 
O=C(C=Cc1cccnc1)NCCCCC1CCN(C(=O)c2ccccc2)CC1 | 0.0743 µM (active) |  | 
CCCNC(=O)Nc1ccc(Oc2ncnc3cc(OC)c(OC)cc23)cc1Cl |  | -26.7% and 2.06% | 
OCCCNc1cc(-c2ccnc(Nc3cccc(Cl)c3)n2)ccn1 | 46.9 nM (active) and 146 nM (active) |  | 
COc1cc2c(Nc3ccc(NC(=O)c4ccccc4)cc3)ncnc2cc1OCCCN1CCOCC1 |  | 5% | 
COc1ccc(-n2nc(C(N)=O)c3c2C(=O)N(c2ccc(N4CCCCC4=O)cc2)CC3)cc1 |  | -14% and -8.05% | 
CC1COC2(CCN(c3nc(=O)c4cc(C(F)(F)F)cc([N+](=O)[O-])c4s3)CC2)O1 (stereo not drawn) |  |  | inactive
CN(C)CC=CC(=O)Nc1cc2c(Nc3ccc(F)c(Cl)c3)ncnc2cc1O[C@H]1CCOC1 | 3.32 µM (active) |  | 
CCN1CCN(CC(=O)Nc2ccc(-c3cccc4c(=O)cc(N5CCOCC5)oc34)c3sc4ccccc4c23)CC1 | 2.35 µM (active) |  | 
CN(C)Cc1c(C(=O)NCCOc2ccc(C(=O)NO)cc2)oc2ccccc12 | 4.69 µM (active) and 4.61 µM (active) |  | 
C[C@]12CC[C@H](O)CC1=CCC1C2CC[C@]2(C)C(n3cnc4ccccc43)=CCC12 (stereo partly drawn) |  | -7.08% | 
CCS(=O)(=O)c1cccc(-c2cc(C(=O)NC3CCN(C)CC3)c(C)c3[nH]c4ncc(C)cc4c23)c1 | 1.28 µM (active) |  | 
